The results in this text go back to the supplement of paper PMC8866396.

Experiment [1] relates to IL-6-GFP PC-9GR. Put plainly: cell viability (CCK-8 OD) relative to DMSO control (fraction of control); higher = more viable cells. The conditions noted are these: compound concentration: 10 uM; treatment time: 48 h. Summed up: (§1)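 PC-9 and PC-9GR lung cancer cells overexpressing IL-6-GFP from a lentiviral construct were plated at 3000 cells/well in 96-well plates. Each compound from a purchased 510-compound library was added at a final 10 μM for 48 h, with a parallel plate set used for GFP imaging. Viability was measured by CCK-8 absorbance and expressed as each well's optical density divided by the vehicle (DMSO) control well, from two independent replicates.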

Experiment [2] concerns IL-6-GFP PC-9. Described as above. The conditions noted are these: compound concentration: 10 uM; treatment time: 48 h. The method, boiled down:
as §1

± gives the standard deviation of the averaged measurements.

In the case of `O=C(O)c1cc(N=Nc2ccc(S(=O)(=O)Nc3ccccn3)cc2)ccc1O` [Sulfasalazine], the cell viability was found to be 1.41 ± 0.088 in experiment [1] and 1.22 ± 0.16 in experiment [2].

Turning to `CC(C(=O)O)c1ccc(-c2ccccc2)c(F)c1` (stereo not drawn) [Flurbiprofen], the cell viability worked out at 1.04 ± 0.39 in experiment [1] and 0.9552 ± 0.0084 in experiment [2].

Regarding `CC(C)(O)CNc1nc(Nc2ccnc(C(F)(F)F)c2)nc(-c2cccc(C(F)(F)F)n2)n1` [Enasidenib (AG-221)], the cell viability in experiment [1] was 1.25 ± 0.65; in experiment [2], 1.03 ± 0.018.

Take `FC(F)(F)c1ccc(CNc2ccc(Cc3c[nH]c4ncc(Cl)cc34)cn2)cn1` [Pexidartinib (PLX3397)]: the cell viability turned out to be 0.789 ± 0.2 in experiment [1] and 0.898 ± 0.048 in experiment [2].

Regarding `CC(=O)OC1(C(C)=O)CCC2C3C=C(C)C4=CC(=O)CCC4(C)C3CCC21C` (stereo not drawn) [Megestrol Acetate], the cell viability worked out at 1.22 ± 0.09 in experiment [1] and 1.13 ± 0.1 in experiment [2].

Regarding `CNNCc1ccc(C(=O)NC(C)C)cc1.Cl` [Procarbazine HCl], the cell viability was 1.02 ± 0.16 in experiment [1] and 1.17 ± 0.042 in experiment [2].

As for `CC1CC2C3CCC4=CC(=O)C=CC4(C)C3(F)C(O)CC2(C)C1(O)C(=O)CO` (stereo not drawn) [Dexamethasone (DHAP)], the cell viability in experiment [1] was determined as 1.08 ± 0.058; in experiment [2], 0.732 ± 0.072.

Regarding `COc1cccc2c1C(=O)c1c(O)c3c(c(O)c1C2=O)CC(O)(C(C)=O)CC3OC1CC(N)C(O)C(C)O1.Cl` (stereo not drawn) [Daunorubicin HCl], the cell viability in experiment [1] amounted to 0.0902 ± 0.071; in experiment [2], 0.0966 ± 0.039.

On to `CCC(=O)OC1(C(=O)SCF)C(C)CC2C3CC(F)C4=CC(=O)C=CC4(C)C3(F)C(O)CC21C` (stereo not drawn) [Fluticasone propionate], for which the figures for the cell viability in experiment [1] and in experiment [2] were 1.06 ± 0.43 and 0.821 ± 0.024, respectively.

As to `CC(C(=O)O)c1ccc2c(c1)[nH]c1ccc(Cl)cc12` (stereo not drawn) [Carprofen], the cell viability in experiment [1] was determined as 1.16 ± 0.41; in experiment [2], 0.265 ± 0.35.

As for `CCC(c1ccc(O)cc1)C(CC)c1ccc(O)cc1` (stereo not drawn) [Hexestrol], the cell viability was determined as 1.28 ± 0.31 in experiment [1] and 1.16 ± 0.15 in experiment [2].

As for `COc1cc(C2c3cc4c(cc3C(OC3OC5COC(C)OC5C(O)C3O)C3COC(=O)C23)OCO4)cc(OC)c1O` (stereo not drawn) [Etoposide], the cell viability in experiment [1] worked out at 0.779 ± 0.033; in experiment [2], 0.537 ± 0.17.

Take `Cc1cncc(CN2CCC(=C3c4ccc(Cl)cc4CCc4cccnc43)CC2)c1.O=C(O)/C=C/C(=O)O` [Rupatadine Fumarate]: the cell viability in experiment [1] is 0.996 ± 0.05; in experiment [2], 1.16 ± 0.17.

For `Nc1ccn(C2OC(CO)C(O)C2O)c(=O)n1` (stereo not drawn) [Cytarabine], the cell viability was determined as 0.816 ± 0.077 in experiment [1] and 0.7893 ± 0.0033 in experiment [2].

As for `Cc1ccc(C2OC(CO)C(O)C(O)C2O)cc1Cc1ccc(-c2ccc(F)cc2)s1` (stereo not drawn) [Canagliflozin], the results for the cell viability in experiment [1] and in experiment [2] were 1.14 ± 0.12 and 1.16 ± 0.15, respectively.

For `CN(C(=O)c1c(O)c2ccccc2n(C)c1=O)c1ccccc1` [Roquinimex], the figures for the cell viability in experiment [1] and in experiment [2] were 0.937 ± 0.35 and 1.15 ± 0.038, respectively.

Turning to `COc1cc2nccc(Oc3ccc(NC(=O)C4(C(=O)Nc5ccc(F)cc5)CC4)cc3)c2cc1OC`, the cell viability came out at 0.886 ± 0.23 in experiment [1] and 0.56 ± 0.041 in experiment [2].

Regarding `O=C(/C=C/c1ccc(O)c(O)c1)OC(Cc1ccc(O)c(O)c1)C(=O)O` (stereo not drawn) [Rosmarinic acid], the cell viability in experiment [1] came to 1.12 ± 0.24; in experiment [2], 1.14 ± 0.059.

As for `CCCCC1(COC(=O)CCC(=O)O)C(=O)N(c2ccccc2)N(c2ccccc2)C1=O` [Suxibuzone], the values for the cell viability in experiment [1] and in experiment [2] were 0.768 ± 0.21 and 1.07 ± 0.21, respectively.

Regarding `CC(C(=O)O)c1ccc2c(c1)Cc1cccnc1O2` (stereo not drawn) [Pranoprofen], the values for the cell viability in experiment [1] and in experiment [2] were 1.12 ± 0.019 and 1.25 ± 0.055, respectively.

For `COc1cc2ncnc(Nc3ccc(F)c(Cl)c3)c2cc1OCCCN1CCOCC1.Cl` [Gefitinib hydrochloride], the cell viability in experiment [1] came out at 0.91868 ± 0.00075; in experiment [2], 0.6584 ± 0.0058.

As to `O=C(O)COC(=O)Cc1ccccc1Nc1c(Cl)cccc1Cl` [Aceclofenac], the figures for the cell viability in experiment [1] and in experiment [2] were 1.29 ± 0.4 and 1.1 ± 0.052, respectively.

Regarding `CC(=O)OC12COC1CC(O)C1(C)C(=O)C(O)C3=C(C)C(OC(=O)C(O)C(NC(=O)OC(C)(C)C)c4ccccc4)CC(O)(C(OC(=O)c4ccccc4)C21)C3(C)C.O.O.O` (stereo not drawn) [Docetaxel Trihydrate], the cell viability came out at 0.528 ± 0.15 in experiment [1] and 0.631 ± 0.044 in experiment [2].

Turning to `Cc1ccc(-c2ncc(Cl)cc2-c2ccc(S(C)(=O)=O)cc2)cn1` [Etoricoxib], the cell viability in experiment [1] was determined as 0.855 ± 0.092; in experiment [2], 1.21 ± 0.029.

As for `Cc1nc(Nc2ncc(C(=O)Nc3c(C)cccc3Cl)s2)cc(N2CCN(CCO)CC2)n1` [Dasatinib], the cell viability in experiment [1] is 0.953 ± 0.026; in experiment [2], 0.206 ± 0.2.

Take `O=C(O)c1ccccc1O.[NaH]` [Sodium salicylate]: the cell viability in experiment [1] is 1.02 ± 0.2; in experiment [2], 1.03 ± 0.12.

As to `CCC(C)(Oc1ccc(C2(c3ccc(OC(C)(CC)C(=O)O)cc3)CCCCC2)cc1)C(=O)O` (stereo not drawn) [Clinofibrate], the cell viability in experiment [1] worked out at 1.17 ± 0.14; in experiment [2] it was 1.23 ± 0.42.

In the case of `CC1(C)OC2CC3C4CC(F)C5=CC(=O)C=CC5(C)C4(F)C(O)CC3(C)C2(C(=O)CO)O1` (stereo not drawn) [Fluocinolone Acetonide], the values for the cell viability in experiment [1] and in experiment [2] were 1.26 ± 0.091 and 1 ± 0.015, respectively.

Regarding `Cl.Nc1ccn(C2OC(CO)C(O)C2(F)F)c(=O)n1` (stereo not drawn) [Gemcitabine HCl], the cell viability in experiment [1] was found to be 0.596 ± 0.012; in experiment [2] it was 0.566 ± 0.046.

Consider `CCOC(=O)C(CCc1ccccc1)NC1CSC(c2cccs2)CN(CC(=O)O)C1=O` (stereo not drawn) [Temocapril], for which the results for the cell viability in experiment [1] and in experiment [2] were 0.726 ± 0.078 and 1.14 ± 0.099, respectively.

Turning to `CC/C(=C(/CC)c1ccc(O)cc1)c1ccc(O)cc1` [Diethylstilbestrol], the cell viability in experiment [1] came to 1.13 ± 0.038; in experiment [2] it was 1.18 ± 0.19.

As to `Cc1ccc(S(=O)(=O)O)cc1.NC(=O)c1cccc2cn(-c3ccc(C4CCCNC4)cc3)nc12` (stereo not drawn) [Niraparib (MK-4827) tosylate], the cell viability was 0.764 ± 0.096 in experiment [1] and 0.916 ± 0.22 in experiment [2].

In the case of `C=C1CCC2C(C)(CO)C(O)CCC2(C)C1C/C=C1\C=COC1=O` (stereo not drawn) [Dehydroandrographolide], the cell viability in experiment [1] is 1.17 ± 0.35; in experiment [2], 1.24 ± 0.12.

As to `CC(=O)OC1CCC2(C)C(CCC3(C)C2C(=O)C=C2C4C(C)C(C)CCC4(C)CCC23C)C1(C)C(=O)O` (stereo not drawn), the cell viability in experiment [1] was found to be 0.941 ± 0.28; in experiment [2], 1.09 ± 0.16.

Take `Cc1nnc(C(=O)NC(C)(C)c2nc(C(=O)NCc3ccc(F)cc3)c(O)c(=O)n2C)o1` [Raltegravir (MK-0518)]: the cell viability in experiment [1] is 1.21 ± 0.063; in experiment [2] it was 1.39 ± 0.3.

For the compound `CN1C(C(=O)Nc2ccccn2)=C(O)c2ccccc2S1(=O)=O` [Piroxicam], the figures for the cell viability in experiment [1] and in experiment [2] were 1.21 ± 0.047 and 1.09 ± 0.12, respectively.

Turning to `CN1C2=CC(=O)/C(=N\NC(N)=O)C=C2CC1S(=O)(=O)[O-].[Na+]` (stereo not drawn) [Carbazochrome sodium sulfonate (AC-17)], the results for the cell viability in experiment [1] and in experiment [2] were 1.16 ± 0.028 and 1.04 ± 0.16, respectively.

In the case of `COC1CC2CCC(C)C(O)(O2)C(=O)C(=O)N2CCCCC2C(=O)OC(C(C)CC2CCC(OP(C)(C)=O)C(OC)C2)CC(=O)C(C)/C=C(\C)C(O)C(OC)C(=O)C(C)CC(C)/C=C/C=C/C=C/1C` (stereo not drawn) [Ridaforolimus (Deforolimus, MK-8669)], the results for the cell viability in experiment [1] and in experiment [2] were 1.15 ± 0.22 and 0.571 ± 0.42, respectively.

Turning to `CC(C)c1c(C(=O)Nc2ccccc2)c(-c2ccccc2)c(-c2ccc(F)cc2)n1CCC(O)CC(O)CC(=O)O` (stereo not drawn) [atorvastatin], the cell viability in experiment [1] amounted to 0.904 ± 0.21; in experiment [2], 0.866 ± 0.015.

`COc1cc2c3cc1Oc1c(OC)c(OC)cc4c1C(Cc1ccc(O)c(c1)Oc1ccc(cc1)CC3N(C)CC2)N(C)CC4.Cl.Cl` (stereo not drawn) [Berbamine (dihydrochloride)]: the cell viability in experiment [1] came to 1.14 ± 0.35; in experiment [2] it was 1.04 ± 0.053.

Turning to `CC(C)(O)c1ccccc1CCC(SCC1(CC(=O)O)CC1)c1cccc(/C=C/c2ccc3ccc(Cl)cc3n2)c1` (stereo not drawn) [Montelukast], the cell viability in experiment [1] stood at 1.11 ± 0.26; in experiment [2], 0.934 ± 0.32.

For the compound `CC(C)Cc1ccc(C(C)C(=O)O)cc1` (stereo not drawn) [Ibuprofen], the cell viability in experiment [1] worked out at 1.32 ± 0.12; in experiment [2], 1.06 ± 0.19.

For the compound `CCS(=O)(=O)O.COC(=O)c1ccc2c(c1)NC(=O)/C2=C(\Nc1ccc(N(C)C(=O)CN2CCN(C)CC2)cc1)c1ccccc1` [Nintedanib Ethanesulfonate Salt], the values for the cell viability in experiment [1] and in experiment [2] were 0.8 ± 0.075 and 0.782 ± 0.023, respectively.

As for `O=c1cc[nH]c(=O)[nH]1` [Uracil], the cell viability in experiment [1] was found to be 0.909 ± 0.021; in experiment [2] it was 0.701 ± 0.11.

Consider `COc1cc(C2Oc3ccc(C4Oc5cc(O)cc(O)c5C(=O)C4O)cc3OC2CO)ccc1O` (stereo not drawn) [Silymarin], for which the cell viability in experiment [1] turned out to be 1.53 ± 0.29; in experiment [2], 1.21 ± 0.17.

For `O=c1[nH]c(=O)n(C2CC(O)C(CO)O2)cc1F` (stereo not drawn) [Floxuridine], the cell viability in experiment [1] amounted to 0.681 ± 0.02; in experiment [2] it was 0.808 ± 0.25.

Turning to `Cc1ccc(Cl)c(Nc2ccccc2C(=O)[O][Na])c1Cl` [Meclofenamate Sodium], the cell viability in experiment [1] was 0.983 ± 0.054; in experiment [2], 1.02 ± 0.11.

Consider `C[S+](C)CCC(N)C(=O)O.[Cl-]` (stereo not drawn), for which the cell viability in experiment [1] amounted to 1.11 ± 0.29; in experiment [2] it was 1.08 ± 0.22.

`Nc1nc(=S)c2[nH]cnc2[nH]1` [Thioguanine]: the cell viability in experiment [1] came to 1.37 ± 0.42; in experiment [2] it was 1.2 ± 0.061.
